Compound activity from PubChem BioAssay.
GLP1R cytotox = cytotoxic in the GLP-1 receptor inverse agonist counter-screen; HEK293 cAMP-luciferase reporter cells, luminescence, 24 h; 410,000 tested, 0.13% active; Potency, µM (top dose mostly 38.3 µM), actives largely listed as inhibitors; AID 624418;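 note: loss of luciferase light is scored as toxicity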
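Luminescence readout: signal drop marks cytotoxicity. Plated cells grew 12 h at 37 °C, 5% CO2, received 23 nL compound for 24 h, then got luciferase reagent, read after 12 min at RT.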
GLP-1R agonist = GLP-1 receptor (human) agonism. 380,000 tested, 0.007% active. HEK293 GLP-1R CRE-luciferase, luminescence, 4-6 h; cells express a hypersensitive GLP-1R form. Potency, µM (highest dose often 45.6 µM), actives largely listed as activators. AID 624172. P43220
Target sequence (P43220 whole entry, looked up): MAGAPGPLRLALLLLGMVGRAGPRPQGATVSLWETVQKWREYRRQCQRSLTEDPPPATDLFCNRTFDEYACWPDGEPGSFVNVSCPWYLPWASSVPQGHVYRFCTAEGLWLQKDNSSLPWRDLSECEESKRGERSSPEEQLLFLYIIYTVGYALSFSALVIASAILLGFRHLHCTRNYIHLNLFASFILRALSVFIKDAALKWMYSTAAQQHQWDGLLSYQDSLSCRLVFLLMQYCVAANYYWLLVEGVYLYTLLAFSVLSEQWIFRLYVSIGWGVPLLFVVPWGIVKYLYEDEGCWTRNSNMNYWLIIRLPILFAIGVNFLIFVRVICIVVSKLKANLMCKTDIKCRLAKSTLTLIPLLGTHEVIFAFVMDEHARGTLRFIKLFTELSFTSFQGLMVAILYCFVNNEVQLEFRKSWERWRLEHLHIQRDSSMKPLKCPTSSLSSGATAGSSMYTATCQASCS
GLP-1R inv ag = GLP-1 receptor (human) inverse agonism | 410,000 tested, 1.6% active | HEK293 GLP-1R CRE-luciferase, luminescence, 24 h; GLP-1R form is constitutively active | Potency, µM (titrated, usually from 38.3 µM), hits mostly inhibitors | P43220; note: nearly all actives have a fitted effect of over 55% in size
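Stable HEK293 clone (constitutively active GLP-1R + cAMP-response luciferase); 200 cells/uL plated, 12 h pre-culture, compound 24 hr, 37 deg C/5% CO2; detection reagent 12 min RT; luminescence.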
BRCA1 expr up = activators of BRCA1 expression | MCF7-BRCA1-FFLuc reporter, luminescence, 48 h; response scale: scaled: vehicle 0%, 10 µM genistein 100% | Potency, µM (highest dose often 46.1 µM), usual class: activators | 380,000 tested, 1.1% active; note: nearly all actives have a fitted effect of over 80% in size
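MCF7-BRCA1-FFLuc, 2000 cells/well; 2 h attach, 37 °C/5% CO2; compound 48 h; luciferase substrate 15 min; luminescence end-point. Norm. to genistein 10 microM max activation and DMSO; concentration-response curves fitted.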
Numbers stand for hits; i = inactive; ? = inconclusive; nt = no result given; ! = not active in a repeat. A selection: hits, their analogues and other compounds. The true share with any hit is near 2.6%. Calls come from the whole dose curve; as a rule, active = well fitted curve in the direction sought with a large enough effect; inconclusive = small, poorly fitted or top-dose-only effect, or another doubt; inactive = no such curve, though single readings can be large; an effect the other way counts as inactive or inconclusive.

SMILES | GLP1R cytotox | GLP-1R agonist | GLP-1R inv ag | BRCA1 expr up
CN(c1ccccc1)S(=O)(=O)c1cccc(NC(=O)CSc2ncc(C(F)(F)F)cc2Cl)c1 | i | i | 10µM | i
CN(C)CCNC(=O)c1cc2c(s1)-c1ccc(Cl)cc1SC2 | ? | i | 13µM | i
CCOC(=O)C1CCCN(C(=O)CC(C)c2ccccc2)C1 (centres undefined) | i | i | i | 12.6µM
O=C(c1cc2cc(Br)ccc2o1)N1CCCCC1 | i | i | ? | 4.5µM
CC(C)c1ccc(NC2CCCN(C(=O)c3ccsc3)C2)cc1 (centres undefined) | i | i | 10µM | i
O=C(c1ccc2nc(Cc3ccccc3F)oc2c1)N1CCCC1 | i | i | i | 5.6µM
Cc1ccc(C(=O)N2CCC(N3CCC(C(=O)N4CCOCC4)CC3)CC2)cc1 | i | i | i | i
CCN1C(=O)[C@H]2[C@@H](c3ccc(-c4cccc(Cl)c4)cc3)N3CCCC[C@@]3(C(=O)OC)[C@H]2C1=O | i | i | 10µM | i
CCCc1nnc(NC(=O)CCC(=O)Nc2ccc(Cl)cc2)s1 | i | i | i | i
C=CCC[C@@H](Cc1ccc(F)cc1)C(=O)OC[C@H](Cc1c[nH]c2ccccc12)NC(=O)[C@H](CC=C)CC(=O)N(CCO)Cc1ccccc1 | ? | i | 10µM | i
Cc1ccc2nc(-c3ccc(N4C(=NC(=O)CCC(=O)O)SC5CS(=O)(=O)CC54)cc3)sc2c1 (centres undefined) | i | i | i | 5.62µM
COc1cc2c(cc1OC)CN(c1ccc(-c3ccccc3OC)nn1)CC2 | i | i | i | i
CCOC(=O)N/N=C\c1cccc(OC)c1OC/C=C/c1ccccc1 | i | i | ? | i
CC(CCC(C)[n+]1cccc(C#N)c1)[n+]1cccc(C#N)c1 (centres undefined) | nt | nt | nt | i
c1ccc(N2CCN(c3nc4cc5c(cc4s3)OCO5)CC2)cc1 | i | i | i | 4µM!
O=C(NC1CCCCC1)C(c1cccnc1)N(C(=O)CCl)c1ccc(F)cc1 (centres undefined) | ? | i | ? | i
COc1cccc(NC(=O)CSc2nnc(-c3ccoc3C)n2-c2ccccc2)c1 | i | i | 11.2µM | i
O=C(NC1CCCCC1)c1cc(-c2cccc(Cl)c2)on1 | i | i | i | 4.5µM
O=C(Cc1ccccc1)Nc1nc2ccccc2s1 | i | i | ? | 10µM
CC(C)C(=O)NNc1nc2ccccc2s1 | i | i | i | 8.91µM
COc1ccc(C(C)NC(=O)Nc2ccc(C(C)=O)cc2)cc1OC (centres undefined) | i | i | i | 11.2µM
Cc1ccc(COc2ccc(C)nc2[N+](=O)[O-])cc1 | i | i | i | 4.47µM
CC(=O)c1cc2c(=O)c3ccccc3oc2nc1C | i | i | i | 10µM
COc1ccccc1N(C)S(=O)(=O)c1ccc(C(=O)OCC(=O)N(C)c2ccccc2)cc1 | i | i | 3.2µM | i
CCCCn1c(CNC(=O)C23CC4CC(CC(C4)C2)C3)nnc1SCC(=O)Nc1ccccc1 | i | i | i | i
SMILES | GLP1R cytotox | GLP-1R agonist | GLP-1R inv ag | BRCA1 expr up
O=C1C(Cc2ccccc2)Nc2ncnc(N3CCCCC3)c2N1Cc1ccc(Cl)cc1 (centres undefined) | i | i | 12.6µM | i
COc1ccc2oc(=O)c(-c3nc(-c4cc(OC)c(OC)c(OC)c4)no3)cc2c1 | i | nt | i | nt
CC(C)NC(=S)N/N=C/c1c[nH]c2ccccc12 | 10µM | i | ? | i
CCOC(=O)c1ccc(N/C=C/C(=O)c2ccc(OC)cc2)cc1 | i | i | i | i
O=C(CCl)N1CCN2C(=O)c3ccccc3C12c1ccc(Cl)cc1 (centres undefined) | i | i | ? | i
CC(=O)c1cccc(NC(=O)c2cc(C(C)C)on2)c1 | i | i | i | 3.16µM
COc1ccc(CNC(=O)C(=O)Nc2c3c(nn2-c2ccccc2)CSC3)cc1 | i | nt | i | nt
O=C(Nc1ccc(N2CCCCC2)cc1)c1ccc(F)cc1 | i | i | i | ?
Cc1cc(C)cc(OCC(=O)Nc2ccc(Cl)c(-c3nc4ncccc4o3)c2)c1 | i | i | i | i
O=C1[C@H]2[C@@H](c3ccc(F)cc3)N3C(=O)N(c4cccc(Cl)c4)C(=O)[C@@]3(Cc3ccc(Cl)cc3)[C@H]2C(=O)N1C1CCCCC1 | i | i | ? | i
O=C(OCc1ccccc1)N1CCC2CC1c1cc(NCCc3ccccc3)ccc12 (centres undefined) | i | i | 11µM | i
Cn1c(-c2c(N)n(C3CCCC3)c3nc4ccccc4nc23)nc2ccccc21 | i | i | 3.98µM | i
COc1ccc(/C(N)=N/OC(=O)Cc2cccs2)cc1OC | i | i | i | i
CCOC(=O)c1[nH]c2ccccc2c1NC(=O)c1c(F)cccc1F | i | i | i | i
CC(C)c1ccc(-n2nnnc2SCc2nc(N)nc(N)n2)cc1 | i | i | i | i
COc1ccc(C(CNC(=O)c2ccc(-c3ccccc3Cl)o2)N2CCOCC2)cc1 (centres undefined) | i | ? | ? | i
CC(C)n1ncc2c(C(=O)NCCOc3ccccc3F)cc(C3CC3)nc21 | i | i | ? | i
O=C(CSc1nc2cc(Cl)ccc2o1)Nc1ccc(N2CCOCC2)cc1 | i | i | i | 13µM
CCOc1cccc(=O)c2c(C)n(C)c(C)c12 | i | i | i | i
Clc1ccc([C@H](Cn2ccnc2)OCc2c(Cl)cccc2Cl)c(Cl)c1 | nt | i | nt | nt
CN(C)c1nc(-c2ccccn2)nnc1-c1ccccc1 | ? | i | i | i
CCCCCn1c(C)c2c(OCC)cccc(=O)c2c1C | i | i | 10µM | i
COc1ccc(/C=N/Nc2cc(C)nc(-n3nc(C)cc3C)n2)c(OC)c1 | ? | i | 1.26µM | i
Nc1nonc1-n1nnc(C(=O)N/N=C/c2c(Cl)cccc2Cl)c1CSC1=NCCS1 | i | i | i | i
NC(N)=N/N=C/c1ccc(OS(=O)(=O)c2ccccc2)cc1 | ? | i | 6.3µM | i
SMILES | GLP1R cytotox | GLP-1R agonist | GLP-1R inv ag | BRCA1 expr up
Cc1oc(=O)oc1CN1CCN(c2cc3c(cc2F)c(=O)c(C(=O)O)c2n3C(C)S2)CC1 (centres undefined) | nt | i | nt | nt
Cc1cc(Cl)c2oc(C(=O)N(C)C3CCOC3)c(C)c2c1 (centres undefined) | i | i | i | 2.51µM
CS(=O)(=O)N1CCN(/[N+]([O-])=N/Oc2ccc([N+](=O)[O-])cc2[N+](=O)[O-])CC1 | nt | nt | nt | i
CC(C)c1ccc(/C=N/NC(=O)C2CCCC2)cc1 | i | i | ? | i
CCC(c1nnnn1CCc1ccccc1)N(Cc1ccco1)Cc1cc2c(C)ccc(C)c2[nH]c1=O (centres undefined) | i | i | 11.2µM | i
CC(C)CC1NC(=O)C(CCCN)NC(=O)C(C(C)C)NC(=O)C2CCCN2C(=O)C(Cc2ccccc2)NC(=O)C(CC(C)C)NC(=O)C(CCCN)NC(=O)C(C(C)C)NC(=O)C2CCCN2C(=O)C(Cc2ccccc2)NC1=O (centres undefined) | nt | i | nt | nt
Cc1ccc(NCc2nc3ccccc3n2C)cc1 | i | i | ? | i
COc1ccc(CCN(C)CC(O)COc2c(C)ccc(C)c2C)cc1OC (centres undefined) | i | i | ? | i
Cn1c(=O)c2c(nc(CN3CCN(c4ccccc4F)CC3)n2Cc2ccc(F)cc2)n(C)c1=O | i | nt | i | nt
Cc1ccc(C(=O)C(C)OC(=O)C2CCN(c3ccc(C(F)(F)F)cn3)CC2)cc1 (centres undefined) | i | i | 10µM | i
CCc1ccc2c(CN3CCN(Cc4ccccc4)CC3)cc(=O)oc2c1 | i | i | 8.91µM | i
Cc1cccc(CSC(Nc2ccc(F)cc2)=C(C#N)C#N)c1 | ? | i | ? | i
O=C(NN=Cc1ccc2c(c1)OCO2)C1CC1 | i | i | i | 7.1µM
CC(C)c1nnc(NC(=O)c2ccc3c(c2)OCO3)s1 | i | i | 1.1µM | i
COc1ccccc1N1CCN(c2cc(C)nc3c(-c4ccc(Cl)cc4)c(C)nn23)CC1 | i | nt | i | nt
CCc1nn(CCCC(=O)N2CCN(c3cccc(C)c3C)CC2)c(=O)c2cc3occc3n12 | i | i | 11.2µM | i
